SMILES strings stand for the structures. Screen size: about 310,000 compounds; about 17,000 (5.5%) were called active. About 11% were inconclusive and are not listed. The list comes from a sample in which actives are over-represented; it also holds similar structures and randomly drawn compounds. Unmarked numbers belong to inactive results. Calls come from the whole dose curve; as a rule, active = well fitted inhibition curve with a large enough effect; inconclusive = small, poorly fitted or top-dose-only effect, or effect the other way; inactive = no such curve, though single readings can be large or run the other way.
% is set by controls: 0 for no effect and ±100 for the full control effect; potency is the fitted concentration of half-maximal effect.

For the assay, the target named is Nuclear receptor ROR-gamma (Mus musculus) (UniProt P51450). The assay is described as follows: qHTS for inhibitors of ROR gamma transcriptional activity. Note: nearly all actives have a fitted effect of over 60% in size. The note with it: Drosophila S2 Gal4-RORgamma UAS-luciferase reporter, 20 h; series mostly up to 53.6 µM; activity change, negative = inhibition: at the top concentration. The gist of the method: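 Stable Schneider cell line, Gal4 DNA-binding domain fused to ROR gamma, UAS-luciferase. Cmpd 1 hr RT → CuSO4 700 uM final → 20 hr RT → luciferase reagent 10 min → luminescence.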
Sequence of Nuclear receptor ROR-gamma (Mus musculus) (P51450 whole entry, looked up, the tested form may be a part): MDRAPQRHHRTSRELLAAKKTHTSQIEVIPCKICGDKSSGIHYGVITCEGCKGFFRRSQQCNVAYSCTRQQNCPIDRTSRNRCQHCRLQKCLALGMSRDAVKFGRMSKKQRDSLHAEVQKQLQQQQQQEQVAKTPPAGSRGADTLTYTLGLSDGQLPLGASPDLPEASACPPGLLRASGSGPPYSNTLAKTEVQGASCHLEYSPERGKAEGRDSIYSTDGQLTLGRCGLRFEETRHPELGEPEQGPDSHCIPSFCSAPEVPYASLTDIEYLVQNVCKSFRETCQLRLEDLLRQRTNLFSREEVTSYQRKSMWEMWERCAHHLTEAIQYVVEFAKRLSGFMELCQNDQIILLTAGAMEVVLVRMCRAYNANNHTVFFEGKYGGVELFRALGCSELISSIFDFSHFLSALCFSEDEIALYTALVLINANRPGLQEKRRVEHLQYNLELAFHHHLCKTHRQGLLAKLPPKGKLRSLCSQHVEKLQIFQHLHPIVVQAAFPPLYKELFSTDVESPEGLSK
(Quantitative high-throughput screening tests each substance at several concentrations.)
Turning to `COc1cc(NC(=O)c2ccccc2)c(OC)cc1NC(=O)Cc1ccccc1`, the “activity change, negative = inhibition” value was 12.2%.

`O=C(NCCN1CCCC(O)C1)c1cc(COc2c(F)cccc2F)on1` (stereo not drawn): the “activity change, negative = inhibition” value is 4.43%.

As to `COC(=O)c1ccc(CSc2ccc3nnc(-c4ccccc4)n3n2)o1`, the Potency is 10 µM (active).

Consider `NS(=O)(=O)c1cccc(NC(=O)CSc2nc3ccccc3n2-c2ccccc2)c1`, for which the “activity change, negative = inhibition” value was -0.215%.

Consider `CCOC(=O)/C(C#N)=C/c1ccc(N2CCCCC2)cc1`, for which the “activity change, negative = inhibition” value is 41.1%.

`O=C1/C(=C\c2cccnc2)CN(Cc2ccccc2)C/C1=C\c1cccnc1`: the Potency is 6.31 µM (active).

As to `COc1ccc(S(=O)(=O)/N=C2\C=C(NS(=O)(=O)c3ccccc3)C(=O)c3ccccc32)cc1`, the “activity change, negative = inhibition” value is -36.9%.

Take `CC(C)n1c(C(O)c2ccccc2)nc2ccccc21` (stereo not drawn): the “activity change, negative = inhibition” value was -20.2%.

Consider `Cc1nc2ccccc2c(C)c1C(=O)c1ccc(F)cc1`, for which the “activity change, negative = inhibition” value was -4.49%.

In the case of `COC(=O)C1=C(O)/C(=C/c2ccc(OCC(=O)Nc3ccccc3)cc2)N=C1C`, the “activity change, negative = inhibition” value was 1.63%.

For `Nc1nc(-c2ccccc2)cc(-c2ccccc2)n1`, the “activity change, negative = inhibition” value is -7.58%.

Consider `CCc1cc(C(N)=O)c(NC(=O)c2ccc(OC)cc2)s1`, for which the “activity change, negative = inhibition” value was 3.79%.

For the compound `CCc1nc2cccnc2n1-c1ccc(C(=O)O)cc1`, the “activity change, negative = inhibition” value is 14.3%.

Consider `Cc1ccc2nc(-c3ccc(NC(=O)c4cccnc4)cc3)oc2c1`, for which the Potency is 20 µM (active).

Take `CCn1c2ccccc2c2cc(NC(=S)N3CCOCC3)ccc21`: the Potency was 3.16 µM (active).

On to `Cc1ccc2cc(C#N)c(NCCNC(=S)NCCCN3CCOCC3)nc2c1`, for which the “activity change, negative = inhibition” value is -78.1%.

Turning to `c1ccc(CCN2CN=C(Nc3nc4ccccc4o3)NC2)cc1`, the “activity change, negative = inhibition” value was 0%.

In the case of `Cc1ccc(OCC(=O)Nc2ccc(C(=O)O)cc2NC(=O)COc2ccc(C)c(C)c2)cc1C`, the “activity change, negative = inhibition” value was 35%.

Consider `COc1cccc(-c2noc(C3CCCN(C(=O)c4ccc(F)cc4)C3)n2)c1` (stereo not drawn), for which the activity change, negative = inhibition was -2.97% [at 1.91 µM].

Turning to `Cn1nnc(NC(=S)NC(=O)c2ccccc2)n1`, the Potency is 3.55 µM (active).

`COc1ccc(N2CCC(N3CCN(C)C(CCO)C3)CC2)cc1` (stereo not drawn): the “activity change, negative = inhibition” value is -13.7%.

As to `CCOC(=O)c1c(C(C#N)C#N)cc(C)nc1C`, the activity change, negative = inhibition is -1.43% [at 10 µM].

As for `OC(CNC1CCCC1)COc1ccc(F)cc1` (stereo not drawn), the “activity change, negative = inhibition” value is -1.27%.

For `CCn1c(SCC(=O)NC2=NCCS2)nnc1C(C)NC(=O)c1ccccc1F` (stereo not drawn), the “activity change, negative = inhibition” value was -20.8%.

Consider `COc1ccccc1NC(=O)C1=C(C)NC(=O)NC1c1ccc(C)s1` (stereo not drawn), for which the “activity change, negative = inhibition” value was 11.4%.

As for `COc1cccc(NC(=O)C2CCCN(c3ncnc4c3nc3n4CCCCC3)C2)c1` (stereo not drawn), the “activity change, negative = inhibition” value was 2.68%.

As for `O=S(=O)(NCc1ccccn1)c1ccc(Br)s1`, the Potency was 8.91 µM (active).

Turning to `COc1ccc(NC(=O)/C(Cl)=C(/Cl)S(=O)Cc2ccc(C)cc2)cn1` (stereo not drawn), the “activity change, negative = inhibition” value was 15.4%.

As to `COC(=O)c1ccc(N2CCOCC2)c(NC(=O)c2ccc3c(c2)OCCO3)c1`, the “activity change, negative = inhibition” value is -23.4%.

On to `COCC(=O)Nc1c(C(=O)N2CCCC2)oc2ccccc12`, for which the “activity change, negative = inhibition” value is 26.7%.

As for `CCOC(=O)N1CCN(S(=O)(=O)N2CCCC(C(=O)NCCCN3CCC(C)CC3)C2)CC1` (stereo not drawn), the “activity change, negative = inhibition” value is -6.51%.

Consider `O=C(CN(C(=O)c1csnn1)c1ccc(Br)cc1)NC1CCCC1`, for which the “activity change, negative = inhibition” value was -23.7%.

As to `CCOc1ccc(NC(=O)c2cccc3c2C(=O)N(CC2CCCO2)C3)cc1` (stereo not drawn), the “activity change, negative = inhibition” value was -32.5%.

With `S=C1NC(c2ccccc2)=NCN1c1ccc(Br)cc1`, the Potency was 8.91 µM (active).

In the case of `Fc1ccccc1CNC(=S)Nc1ccc(Cl)cc1`, the Potency is 7.08 µM (active).

Consider `COC(=O)c1cccc(C(=O)N2CCC(CCC(=O)NCc3ccc(F)cc3)CC2)c1`, for which the “activity change, negative = inhibition” value is 7.81%.

As to `O=c1c(-c2ccccc2)coc2cc(O)ccc12`, the “activity change, negative = inhibition” value was 28.4%.

Take `CCCCC(C(=O)OCC(=O)c1ccc(OC)cc1)N1C(=O)c2ccccc2C1=O` (stereo not drawn): the “activity change, negative = inhibition” value was 28.3%.

The values above are taken from PubChem BioAssay AID2551 (National Center for Advancing Translational Sciences (NCATS), 2010).
